41 molecules from PubChem BioAssay AID1076 (NMMLSC, 2008) can be followed below.

Calls of active or inactive are those of the source.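 How the source made its calls: active means cell event count below 40, meaning activity score above 60 where score is 100 minus count; inactive means the rest.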

The nature of the assay: LNCaP cell loss by flow event count, confirmation, cytotoxicity control for prostate differentiation activator project, single point (AID 1076).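 Further: counts scatter-gated live cells after medium removal discards detached dead cells.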 Conditions: flow cytometry event count, 4 d, stronger effect = lower value.

`COC(=O)Nc1sccc1C(=O)Nc1sccc1C(=O)OC`: the cell event count by setting is: (at 100 µM) 144 (inactive); (event count, at 10 µM) 182.
In the case of `Cc1oc(-c2ccc(Cl)cc2)nc1CN1CCCC(C(=O)N2CCN(C(=O)c3ccco3)CC2)C1` (configuration not stated), the cell event count (at 100 µM) was 19 (inactive) and the cell event count (event count, at 10 µM) amounted to 120.
On the same counts, the results for `O=C(CCN1C(=O)COc2ccccc21)NCCCN1CCN(c2ccccc2F)CC1` are 186 (inactive) and 204.
As for `Cc1ccccc1-c1nc(CN2CCC(C(=O)NCCCN3CCCC3)CC2)c(C)o1`, the cell event count was 20 (inactive) (at 100 µM) and 65 (event count, at 10 µM).
Regarding `Cc1oc(-c2ccccc2F)nc1CN1CCC(C(=O)NC2CC2)CC1`, the cell event count is, setting by setting: (at 100 µM) 363 (inactive); (event count, at 10 µM) 496.
For `Cc1cc(C)nc(N2CCC(C(=O)Nc3ccc(Oc4ccccc4)cc3)CC2)n1`, the cell event count (at 100 µM) was 145 (inactive) and the cell event count (event count, at 10 µM) was 398.
Turning to `CN(C)CCCN1c2ccccc2CCc2ccc(Cl)cc21`, the cell event count (at 100 µM) was 43 (inactive) and the cell event count (event count, at 10 µM) was found to be 74.
`Cc1nc2c3cnn(-c4ccccc4)c3ncn2n1`: the cell event count is 159 (inactive) (at 100 µM) and 145 (event count, at 10 µM).
As for `COc1ccc(OC)c(CNC(=O)CCNC(=O)Cn2ccc3ccccc3c2=O)c1`, the cell event count was 63 (inactive) (at 100 µM) and 73 (event count, at 10 µM).
Turning to `CCC(CC)C(=O)Nc1cccc(C(=O)NCc2ccco2)c1`, the cell event count was 220 (inactive) (at 100 µM) and 155 (event count, at 10 µM).
On the same counts, the results for `CC(=O)c1cccc(NC2c3ccccc3C(=O)N2Cc2ccc3c(c2)OCO3)c1` (configuration not stated) are 121 (inactive) and 281.
`COc1ccc2nc(NC(=O)C(NS(=O)(=O)c3cccs3)C(C)C)sc2c1` (configuration not stated): the cell event count was 67 (inactive) (at 100 µM) and 253 (event count, at 10 µM).
On the same counts, the results for `O=C(Cc1ccc(-n2cccc2)cc1)NCc1cccs1` are 160 (inactive) and 133.
Turning to `Cc1oc(-c2ccc(Cl)cc2)nc1CN1CCC(C(=O)NCc2ccco2)CC1`, the cell event count was 178 (inactive) (at 100 µM) and 174 (event count, at 10 µM).
Take `Cc1oc(-c2ccc(Cl)cc2)nc1CN1CCC(C(=O)N2CCc3ccccc3C2)CC1`: the cell event count is, setting by setting: (at 100 µM) 18 (inactive); (event count, at 10 µM) 320.
In the case of `O=C(Cn1cnc2ccccc2c1=O)NCCC(=O)N1CCN(c2ccccc2)CC1`, the cell event count runs as follows: (at 100 µM) 158 (inactive); (event count, at 10 µM) 190.
For the molecule `CN(CC(=O)Nc1ccc2c(c1)OCCO2)S(=O)(=O)c1cccc2cccnc12`, the cell event count reads like this: (at 100 µM) 95 (inactive); (event count, at 10 µM) 156.
For `CCOC(=O)c1cc2c(=O)n3ccccc3nc2n(CCCOC)c1=NC(=O)c1cccnc1` the same measures were 223 (inactive) and 144.
Consider `Cc1oc(-c2cccc(Cl)c2)nc1CN1CCC(C(=O)NCc2cccnc2)CC1`, for which the cell event count by setting is: (at 100 µM) 38 (inactive); (event count, at 10 µM) 150.
In the case of `Cc1ccc(-n2nc3cc(Cl)c(NC(=O)c4ccco4)cc3n2)cc1`, the cell event count was 333 (inactive) (at 100 µM) and 236 (event count, at 10 µM).
`COc1ccc(N2CCN(CCCNC(=O)C3(S(=O)(=O)c4ccc(Cl)cc4)CC3)CC2)cc1`: the cell event count is 93 (inactive) (at 100 µM) and 136 (event count, at 10 µM).
On to `COc1ccc(S(=O)(=O)Nc2ccc(F)c(Cl)c2)cc1OC`, for which the cell event count runs as follows: (at 100 µM) 18 (inactive); (event count, at 10 µM) 144.
For `Cc1oc(-c2ccc(Cl)cc2)nc1CN1CCC(C(=O)NCc2cccnc2)CC1` the same measures were 20 (inactive) and 125.
`CC(C)(C)C1CCc2onc(C(=O)Nc3cnn(Cc4ccc(F)cc4)c3)c2C1` (configuration not stated): the cell event count runs as follows: (at 100 µM) 66 (inactive); (event count, at 10 µM) 242.
As for `Cn1c(C(=O)NCCCN2CCN(c3cccc(Cl)c3)CC2)cc2c(=O)n(C)c3ccccc3c21`, the cell event count is, setting by setting: (at 100 µM) 46 (inactive); (event count, at 10 µM) 251.
As for `Cc1ccc2c(c1)NC(=O)C(CC(=O)NCCCN1CCN(c3cc(C)ccc3C)CC1)O2` (configuration not stated), the cell event count is 113 (inactive) (at 100 µM) and 152 (event count, at 10 µM).
Turning to `Cc1cc(C)n2nc(SCC(=O)Nc3ccc(F)cc3)nc2n1`, the cell event count reads like this: (at 100 µM) 226 (inactive); (event count, at 10 µM) 343.
Consider `Nc1ccccc1NC(=O)c1ccccc1N`, for which the cell event count was 236 (inactive) (at 100 µM) and 313 (event count, at 10 µM).
With `Cn1c(=O)cc(OCC(=O)NCCCN2CCN(c3cccc(Cl)c3)CC2)c2ccccc21`, the cell event count is 10 (inactive) (at 100 µM) and 280 (event count, at 10 µM).
Regarding `CC1=C(n2nnc3ccccc32)C(c2ccccc2)C(C#N)=C(N)O1` (configuration not stated), the cell event count is, setting by setting: (at 100 µM) 96 (inactive); (event count, at 10 µM) 97.5.
Consider `CC(=O)Nc1cc(C(=O)N2CCOCC2)ccc1S(=O)(=O)c1ccc(C)cc1`, for which the cell event count runs as follows: (at 100 µM) 272 (inactive); (event count, at 10 µM) 300.
For `O=c1c2ccccc2nnn1CSc1nnc2sc3ccccc3n12` the same measures were 141 (inactive) and 143.
With `COc1ccccc1N1CCN(C(=O)CCn2c(=O)[nH]c3ccsc3c2=O)CC1`, the cell event count runs as follows: (at 100 µM) 206 (inactive); (event count, at 10 µM) 224.
Consider `O=C(Nc1c(C(=O)N2CCOCC2)cnn1-c1ccccc1)c1ccco1`, for which the cell event count is, setting by setting: (at 100 µM) 201 (inactive); (event count, at 10 µM) 124.
Take `Cc1cccc(-c2nc(CN3CCCC(C(=O)NC4CCCCC4)C3)c(C)o2)c1` (configuration not stated): the cell event count (at 100 µM) is 28 (inactive) and the cell event count (event count, at 10 µM) worked out at 170.
Consider `Cc1ccc2c(c1)c1c(n2CC(O)Cn2c(C)nc3ccccc32)/C(=N\O)CCC1` (configuration not stated), for which the cell event count runs as follows: (at 100 µM) 16 (inactive); (event count, at 10 µM) 454.
For `CCOC(=O)N1CCN(C(=O)C2CCN(Cc3nc(-c4ccccc4C)oc3C)CC2)CC1` the same measures were 111 (inactive) and 244.
For `COc1cc2nc(N3CCN(C(=O)C4COc5ccccc5O4)CC3)nc(N)c2cc1OC` (configuration not stated) the same measures were 5 (inactive) and 124.
In the case of `Cc1ccc(C(=O)/C=C/Nc2cccc(O)c2)cc1`, the cell event count was 17 (inactive) (at 100 µM) and 74 (event count, at 10 µM).
With `Cc1ccccc1-c1nc(CN2CCCC(C(=O)NCCCN3CCOCC3)C2)c(C)o1` (configuration not stated), the cell event count (at 100 µM) was 145 (inactive) and the cell event count (event count, at 10 µM) came out at 175.
Consider `N#C/C(=C\c1ccc(O)c(O)c1)C(=O)NCCCc1ccccc1`, for which the cell event count is, setting by setting: (at 100 µM) 38 (inactive); (event count, at 10 µM) 99.
